This is an account of results in PubChem BioAssay AID1006 (Sanford-Burnham Center for Chemical Genomics, 2008).

In general, inhibition refers to the relative decrease from the control value, in per cent.

In all, about 200,000 compounds went through this assay and about 3,000 (1.5%) were called active. Shown is part of a subset that was picked to be rich in actives. Unmarked numbers belong to inactive results.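 Rule for the calls: active = inhibition above about 50% when tested at 10 µM (limit read from the data); inactive = the rest.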

Luciferin 4-monooxygenase (Photinus pyralis), sequence (P08659 whole entry, looked up): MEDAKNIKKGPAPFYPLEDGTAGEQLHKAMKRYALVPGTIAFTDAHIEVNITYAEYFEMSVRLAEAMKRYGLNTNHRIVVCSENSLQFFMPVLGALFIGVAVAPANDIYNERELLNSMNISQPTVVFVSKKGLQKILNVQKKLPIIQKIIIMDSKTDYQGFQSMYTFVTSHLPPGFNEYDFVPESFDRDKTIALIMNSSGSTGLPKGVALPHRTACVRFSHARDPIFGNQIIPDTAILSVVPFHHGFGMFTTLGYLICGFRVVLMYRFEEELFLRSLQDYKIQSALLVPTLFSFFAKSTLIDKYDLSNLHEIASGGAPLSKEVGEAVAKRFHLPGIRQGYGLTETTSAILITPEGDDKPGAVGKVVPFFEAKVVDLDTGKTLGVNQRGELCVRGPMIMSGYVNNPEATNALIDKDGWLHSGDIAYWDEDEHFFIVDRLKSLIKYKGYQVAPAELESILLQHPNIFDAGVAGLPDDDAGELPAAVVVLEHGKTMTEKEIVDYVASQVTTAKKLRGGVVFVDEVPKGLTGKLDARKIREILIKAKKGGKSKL

This experiment has as its target Luciferin 4-monooxygenase (Photinus pyralis) (UniProt P08659). Briefly: firefly luciferase enzyme inhibitors, primary screen, artefact control for luciferase-based inhibitor screens, biochemical, luminescence, ATPLite (AID 1006). The conditions noted are these: 10 min, at 10 µM, active compounds read high. For orientation: In ATP-based viability assays light output follows the ATP content of the culture.
Take `Cc1ccnc(-n2c(C)cc(/C=C3\C(=O)NC(=S)N(C)C3=O)c2C)c1`: the inhibition is 5.2%.

`Cc1nn(Cc2ccccc2Cl)c(Cl)c1C(=O)OC(C(=O)NC(N)=O)C(C)C` (stereo not given): the inhibition was -7%.

For `COc1cccc(-c2nc3ccc(N4CCN(C)CC4)cc3[nH]2)c1`, the inhibition was 95.8% (active).

Take `CN1CCN(c2cc(N3CCNCC3)ccc2[N+](=O)[O-])CC1`: the inhibition is 5.2%.

As for `Cc1nc2ccc(N3CCN(C)CC3)cc2nc1C`, the inhibition was 15.6%.
